# Source: PubChem BioAssay AID1014 (NMMLSC, 2008)
# Calls of active or inactive are those of the source. Rule as the data show it: active = inhibition of mean fluorescence above about 33%; inactive = the rest.
# Assay: quorum sensing inhibitors in bacterial reporter, SAR follow-up, flow cytometry, SAR analogs (AID 1014);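 also: Staphylococcus aureus RN6390 with RNAIII-GFP reporter stimulated by AIP; bacteria incubated with compound for 3 hours at 37 °C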
# Details: at 20 µM, stronger effect = higher value; inhibition of percent positive cells: flow cytometry fluorescence, measured here: percent reporter-positive cells
Compound,inhibition of mean fluorescence,inhibition of percent positive cells
CC1CC(C)CN(C(C(=O)Nc2ccc(C(C)C)cc2)c2cc3c(cc2[N+](=O)[O-])OCO3)C1 (stereo not drawn),-12.5% (inactive),-0.1%
COc1cccc(C(=O)NCC(c2cccnc2)N2CCN(c3ccccc3OC)CC2)c1 (stereo not drawn),10.5% (inactive),-0.3%
CC(=O)c1ccc(Nc2nc3c(S(=O)(=O)c4ccccc4)nnn3c3ccccc23)cc1,11.9% (inactive),0.1%
COc1cccc(C(=O)NCC(c2cccnc2)N2CCN(c3ccccc3F)CC2)c1 (stereo not drawn),7% (inactive),-1.4%
O=C(NCC(c1cccnc1)N1CCN(c2ccc(F)cc2)CC1)c1ccccc1F (stereo not drawn),-2.2% (inactive),0.3%
Cc1ccc(N=C2NC(=O)CC(C(=O)Nc3cccc4ccccc34)S2)cc1 (stereo not drawn),-4.5% (inactive),-0.7%
O=C(NCC(c1cccnc1)N1CCN(Cc2ccccc2)CC1)c1ccccc1 (stereo not drawn),12.3% (inactive),-0.4%
Cc1ccc(C(C)C)c(OCC(=O)Nc2sc3c(c2C#N)CCCCC3)c1,-18.6% (inactive),-0.9%
Cc1ccc(S(=O)(=O)c2nnn3c2nc(Nc2cc(C)cc(C)c2)c2ccccc23)cc1,-4% (inactive),-1.1%
